Five molecules from PubChem BioAssay can be followed below.

Records with an inconclusive call do not appear. The source made the active and inactive calls.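 Rule for the calls, unless noted: active = viability loss from added drug above about 55%, and viability with drug at most 40%, in both replicates (limit read from the data, passing the limit was not always enough); inconclusive = both conditions met in only one replicate; inactive = neither replicate meets both conditions.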

Assay [1] is described as follows: reducers of endogenous Her2 protein level, primary screen, SKBR3 breast tumor cells, AlphaScreen, ATP viability (AID 461;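 active = Her2 level under about 52% in both replicate screens, with viability over 70% of control, limit read from the data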;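 for Her2 level: lower value means less Her2 protein in the cells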;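 for viability: percent of carrier control wells set as 100% viability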). To be noted: 18-24 h, measured here: SKBR3 viability, ATP luminescence, at 10 µM.
Assay [2] deals with Receptor tyrosine-protein kinase erbB-2 (Homo sapiens) (UniProt P04626). The assay is described as above. Conditions: 18-24 h, at 10 µM, stronger effect = lower value.
Assay [3] is described as follows: SK-BR-3 cell growth inhibitors, pilot screen, 24 h, human (AID 572;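 active = viability at or below 10% of carrier control in both of two separate runs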;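 note: compound exposure lasted between 18 and 24 h rather than exactly 24 h; 100% = carrier-treated control wells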). Conditions: SK-BR-3 viability, CellTiter-Glo luminescence, at 10 µM, stronger effect = lower value.
Assay [4] is described as follows: HUVEC growth inhibition – cell-based, human, primary screen (AID 575;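 active = viability at or below 30% in both replicate assays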;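 note: 100% = median of untreated cell wells with 0.1% DMSO on each plate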). To be noted: HUVEC proliferation, CellTiter-Glo luminescence, 72 h; at 10 µM; stronger effect = lower value.
Assay [5] is described as follows: growth inhibitors of H69AR lung tumor, primary screen, human, duplicate replicates (AID 580;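 active = viability at or under a set limit in both replicates, limit being median viability minus 3 SD, cut at about 48% in these data, passing the limit was not always enough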;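 note: 100% = mean luminescence of untreated wells and 0% = no signal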). To be noted: H69AR lung tumor cells viability, ATP luminescence, 72 h; at 10 µM; stronger effect = lower value.
The nature of assay [6]: reversal of MRP1-mediated doxorubicin resistance, pilot screen, H69AR cells, doxorubicin co-treatment (AID 601). Conditions: CellTiter-Glo, 72 h, at 10 µM; for differential viability (reversal): stronger effect = higher value.
Assay [7] in a line: 384-well plate pilot, post-Golgi transport modulator project, inhibition of yeast transport mutant growth (AID 636; in the data active = inhibition above about 31%). To be noted: absorbance 615 nm, about 18 h, stronger effect = higher value.
Assay [8] is described as follows: growth suppression of yeast trafficking mutant, preliminary HTS, modulators of trafficking downstream of Golgi apparatus project, 1536-format plate, OD 615 nm (AID 637; in the data active = inhibition above about 30%). Conditions: yeast transport mutant growth, absorbance 615 nm, 18 h; stronger effect = higher value.
Assay [9] can be described thus: OD615 S. cerevisiae growth inhibition, permissive medium, pilot counter-assay, permissive growth control for S. cerevisiae lifespan shortening project (AID 705;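 active = growth inhibition above 25% in both replicates, a cutoff set 3 SD above the mean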). To be noted: OD615, 24 h, at 10 µM, stronger effect = higher value.
Assay [10] in a line: Restrictive medium S. cerevisiae growth inhibition, OD615, pilot screen of yeast lifespan reduction project, restrictive growth control (AID 706;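 active = growth inhibition above a set limit, 3 SD over mean compound inhibition, in both replicates, cut at about 43% in these data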;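 note: modified DeaD lifespan yeast strain shifted to restrictive glucose medium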). To be noted: OD615, 48 h, at 10 µM, stronger effect = higher value.
A short description of assay [11]: viability gain of MRP-1-high H69AR cells under doxorubicin, pilot screen, MRP-1 activator project, CellTiter-Glo, duplicate (AID 807;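 active = viability increase at or above a cutoff of the median across tested compounds plus 3 SD, cut at about 8.5% in these data, passing the limit was not always enough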;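 note: compound pretreatment 18-22 h then 72 h combined with doxorubicin; 0% = doxorubicin alone and 100% = vehicle without doxorubicin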). To be noted: H69AR viability with doxorubicin, CellTiter-Glo luminescence; at 10 µM; stronger effect = higher value.
Assay [12] in a line: growth suppression of beta-catenin knockout HCT116, pilot screen, human colon tumor cells (AID 823;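 active = cell viability at or below a set limit in both duplicate runs, the limit being the all-compound median minus 4 SD, cut at about 23% in these data, passing the limit was not always enough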;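 note: 0% = wells killed by 20 µM Hyamine and 100% = untreated DMSO cell wells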). Conditions: CellTiter-Glo, 60 h, at 10 µM, stronger effect = lower value.
Assay [13] in a line: growth suppression of PTEN-deleted HCT116, pilot screen, cell-based, HCT116 clonal line, CellTiter-Glo (AID 824;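 active = viability at or below 27.92% in each of two runs, the all-compound median minus 4 SD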;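 note: 0% = 20 µM Hyamine control and 100% = vehicle cell control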). To be noted: 60 h, at 10 µM, stronger effect = lower value.
Assay [14] is described as follows: inhibitors of the yeast RAM network, pilot screen, dse1pr::URA3 reporter, 5-FOA selection (AID 869;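 active = inhibition over a set limit, the all-compound mean plus 3 SD, in both replicate runs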;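 note: 0% = DMSO wells with no growth and 100% = 10 µM 1-NA-PP1 with full growth; RAM network block rescues cells from 5-FOA so hits raise OD615 growth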). To be noted: S. cerevisiae dse1pr::URA3 5-FOA growth, OD615, 2 d; at 10 µM; stronger effect = higher value; strain carries analog-sensitive mutant Cbk1 kinase.
Assay [15] can be described thus: RAM signaling pathway blockade in yeast – S. cerevisiae, Pdr1DBD-CYC8 efflux-inhibited sensitized strain, primary screen (AID 1298;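 active = RAM network inhibition above 8.4% in each of two replicates, 3 SD over the compound average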;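 note: 0% = DMSO untreated cells without growth and 100% = 10 µM 1-NA-PP1 full growth; higher means more yeast growth rescued from 5-FOA killing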). Conditions: S. cerevisiae cbk1-as DSE1-URA3 strain, 5-FOA growth OD615, 2 d; at 50 µM; stronger effect = higher value.
Where [16] appears, read: H69AR cells + 2 uM doxorubicin, measured here: viability with 2 uM doxorubicin, stronger effect = lower value.
[17] abbreviates: H69AR cells, compound alone cytotoxicity.

Chain of Receptor tyrosine-protein kinase erbB-2 (Homo sapiens) (P04626 whole entry, looked up): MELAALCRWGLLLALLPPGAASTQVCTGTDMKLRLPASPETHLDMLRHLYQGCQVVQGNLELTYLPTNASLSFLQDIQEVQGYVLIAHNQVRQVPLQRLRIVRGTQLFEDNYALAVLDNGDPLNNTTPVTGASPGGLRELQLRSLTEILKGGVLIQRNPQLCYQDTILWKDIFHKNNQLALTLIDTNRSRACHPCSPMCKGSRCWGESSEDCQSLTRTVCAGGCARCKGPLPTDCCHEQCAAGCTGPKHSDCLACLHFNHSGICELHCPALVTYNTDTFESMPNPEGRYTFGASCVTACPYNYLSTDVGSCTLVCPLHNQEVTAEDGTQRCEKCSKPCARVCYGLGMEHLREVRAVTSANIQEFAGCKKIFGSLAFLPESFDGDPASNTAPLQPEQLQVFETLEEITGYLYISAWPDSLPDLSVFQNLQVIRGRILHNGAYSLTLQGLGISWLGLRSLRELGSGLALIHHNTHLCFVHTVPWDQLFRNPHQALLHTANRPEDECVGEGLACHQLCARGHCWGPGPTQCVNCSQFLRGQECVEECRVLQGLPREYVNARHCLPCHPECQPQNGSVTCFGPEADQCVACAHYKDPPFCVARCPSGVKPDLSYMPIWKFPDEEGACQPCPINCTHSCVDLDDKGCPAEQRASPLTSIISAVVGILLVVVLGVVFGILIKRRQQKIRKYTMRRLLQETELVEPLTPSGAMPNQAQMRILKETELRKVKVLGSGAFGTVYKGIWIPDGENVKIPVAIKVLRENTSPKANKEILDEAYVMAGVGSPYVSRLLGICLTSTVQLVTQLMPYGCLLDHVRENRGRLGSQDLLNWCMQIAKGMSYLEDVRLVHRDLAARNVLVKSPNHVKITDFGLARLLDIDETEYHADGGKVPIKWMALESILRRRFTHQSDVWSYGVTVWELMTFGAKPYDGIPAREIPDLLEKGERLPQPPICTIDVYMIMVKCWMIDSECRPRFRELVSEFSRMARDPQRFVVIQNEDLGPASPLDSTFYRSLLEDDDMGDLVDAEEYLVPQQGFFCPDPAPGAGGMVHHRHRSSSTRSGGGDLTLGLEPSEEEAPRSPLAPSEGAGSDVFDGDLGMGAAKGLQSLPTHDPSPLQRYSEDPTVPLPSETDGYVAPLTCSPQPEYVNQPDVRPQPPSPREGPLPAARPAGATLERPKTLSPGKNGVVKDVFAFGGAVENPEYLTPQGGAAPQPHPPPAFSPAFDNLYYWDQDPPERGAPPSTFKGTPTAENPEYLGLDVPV

With `CN(C)CCNc1oc(-c2ccccc2F)nc1C#N`, the viability in assay [1] is 93%; in assay [3], 93% (inactive); in assay [4], 87.4% (inactive); in assay [5], 105% (inactive); in [6] (setting [16]) it was 90.3%; in assay [6] (setting [17]), 105%. In addition, the viability in assay [12] and in assay [13] was 107% (inactive) in each case. For the same molecule, the Her2 level in [2] is 94% (inactive). Further, the differential viability (reversal) in [6] (H69AR cells + 2 uM doxorubicin) is 14.7% (inactive). In addition, the inhibition in [7] was -4.27% (inactive); in assay [8] it was 3.77% (inactive); in assay [14], 1.36% (inactive). Further, the figures for the growth inhibition in [9] and in assay [10] were -13.7% (inactive) and -6.7% (inactive), respectively. Also, the viability increase in [11] is 1.17% (inactive). Besides, the RAM network inhibition in assay [15] was 1.9% (inactive).

With `Cc1nc2ccccc2c2oc(C(=O)NCCN3CCCCC3C)cc12` (stereo not given), the viability in [1] is 81%; in assay [3], 81% (inactive); in assay [4], 99.5% (inactive); in assay [5], 93.1% (inactive); in assay [6] (setting [16]) it was 99.2%; in assay [6] (setting [17]) it was 93.1%. Also, the viability was 66.4% (inactive) in assay [12] and 70.6% (inactive) in [13]. Moreover, the Her2 level in assay [2] was 94% (inactive). The differential viability (reversal) in assay [6] (H69AR cells + 2 uM doxorubicin) was -6.12% (inactive). Further, the inhibition is -3.46% (inactive) in assay [7], -3% (inactive) in assay [8] and 1.77% (inactive) in [14]. The growth inhibition is -3.45% (inactive) in assay [9] and 0.34% (inactive) in assay [10]. The viability increase in assay [11] was -2.08% (inactive). In addition, in assay [15], the RAM network inhibition was -0.67% (inactive).

Consider `Cc1noc(C(=O)Nc2ccc3c(c2)OCO3)c1Cl`, for which the viability in assay [1] was 84.5%; in [3], 84.5% (inactive); in assay [4], 51.4% (inactive); in [5], 96.9% (inactive); in [6] (setting [16]), 97.2%; in assay [6] (setting [17]), 96.9%. The viability is 95.9% (inactive) in [12] and 89.7% (inactive) in [13]. Also, the Her2 level in assay [2] was 75% (inactive). Further, the differential viability (reversal) in assay [6] (H69AR cells + 2 uM doxorubicin) was -0.25% (inactive). Also, the inhibition was -4.13% (inactive) in assay [7], 1.67% (inactive) in assay [8] and 2.92% (inactive) in assay [14]. The growth inhibition in assay [9] is -0.74% (inactive); in [10] it was 6.31% (inactive). The viability increase in assay [11] was -3.47% (inactive). For the same molecule, the RAM network inhibition in assay [15] was 5.2% (inactive).

On to `COc1c(S(=O)(=O)n2nc(C)cc2C)ccc(Cl)c1Cl`, for which the viability in [1] is 98%; in assay [3] it was 98% (inactive); in assay [4], 101% (inactive); in assay [5] it was 98% (inactive); in [6] (setting [16]), 99%; in assay [6] (setting [17]), 98%. The viability is 95.8% (inactive) in assay [12] and 86.2% (inactive) in [13]. Moreover, the Her2 level in assay [2] was 101% (inactive). In assay [6] (H69AR cells + 2 uM doxorubicin), the differential viability (reversal) is -1.02% (inactive). Besides, the inhibition was -2.76% (inactive) in assay [7], 2.33% (inactive) in assay [8] and 1.5% (inactive) in assay [14]. Besides, the growth inhibition was -5.31% (inactive) in [9] and 8.94% (inactive) in [10]. The viability increase in assay [11] was 1.75% (inactive). Also, the RAM network inhibition in assay [15] was 2.6% (inactive).

On to `Cc1ccc(S(=O)(=O)NCCOC(=O)Nc2sc(=S)n(C)c2C)cc1`, for which the viability in assay [1] was 75.5%; in assay [3] it was 75.5% (inactive); in [4] it was 90% (inactive); in assay [5], 101% (inactive); in [6] (setting [16]), 94.1%; in assay [6] (setting [17]), 101%. The results for the viability in [12] and in assay [13] were 115% (inactive) and 88.2% (inactive), respectively. The Her2 level in assay [2] was 96.5% (inactive). Moreover, the differential viability (reversal) in assay [6] (H69AR cells + 2 uM doxorubicin) was 7.26% (inactive). The values for the inhibition in assay [7], in assay [8] and in assay [14] were -2.84% (inactive), 14.9% (inactive) and 1.25% (inactive), respectively. The growth inhibition was 6.39% (inactive) in assay [9] and 23.1% (inactive) in assay [10]. In [11], the viability increase is -3.78% (inactive). Further, in [15], the RAM network inhibition was 1.73% (inactive).
